# Legend:
# Experiment in all cases: SPOT peptide array binding signal intensity (averaged, normalized) (arbitrary units (background-subtracted, floor 0; scale differs between SH3 domains)); higher = stronger binding of the SH3 domain to the peptide
# AgAbp1 = biological target: AgAbp1
# Outline: (§1)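 Spot intensities were captured after detection with anti-GST antibody, an HRP-linked anti-mouse secondary and luminol, and quantified with Genespotter. The probes were GST-fused SH3 domains from four yeast species, produced in E. coli BL21(DE3), purified on glutathione Sepharose and incubated at 10 μg/ml overnight at 4°C on cellulose-bound synthetic 15-mer peptides with cysteines replaced by serines. Binding signal is the normalized, background-subtracted spot intensity averaged over replicates, and its arbitrary units differ between domains.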
# AgBbc1 = biological target: AgBbc1
# Outline: as §1
# AgBem1-D1 = biological target: AgBem1-D1
# Outline: as §1
# AgBzz1-D1 = biological target: AgBzz1-D1
# Outline: as §1
# AgBzz1-D2 = biological target: AgBzz1-D2
# Outline: as §1
# AgCyk3 = biological target: AgCyk3
# Outline: as §1
# AgFus1 = biological target: AgFus1
# Outline: as §1
# AgHof1 = biological target: AgHof1
# Outline: as §1
# AgHse1 = biological target: AgHse1
# Outline: as §1
# AgLsb1 = biological target: AgLsb1
# Outline: as §1
# AgLsb4 = biological target: AgLsb4
# Outline: as §1
# AgMyo5 = biological target: AgMyo5
# Outline: as §1
# AgNbp2 = biological target: AgNbp2
# Outline: as §1
# AgRvs167 = biological target: AgRvs167
# Outline: as §1
# AgSho1 = biological target: AgSho1
# Outline: as §1
# AgSla1-D1-D2 = biological target: AgSla1-D1-D2
# Outline: as §1
# AgSla1-D3 = biological target: AgSla1-D3
# Outline: as §1
# CaAbp1-D1 = biological target: CaAbp1-D1
# Outline: as §1
# CaAbp1-D2 = biological target: CaAbp1-D2
# Outline: as §1
# CaBbc1 = biological target: CaBbc1
# Outline: as §1
# CaBem1-D1 = biological target: CaBem1-D1
# Outline: as §1
# CaBzz1-D1 = biological target: CaBzz1-D1
# Outline: as §1
# CaBzz1-D2 = biological target: CaBzz1-D2
# Outline: as §1
# CaCyk3 = biological target: CaCyk3
# Outline: as §1
# CaFus1 = biological target: CaFus1
# Outline: as §1
# CaHof1 = biological target: CaHof1
# Outline: as §1
# CaHse1 = biological target: CaHse1
# Outline: as §1
# CaLsb1 = biological target: CaLsb1
# Outline: as §1
# CaLsb4 = biological target: CaLsb4
# Outline: as §1
# CaMyo5 = biological target: CaMyo5
# Outline: as §1
# CaNbp2 = biological target: CaNbp2
# Outline: as §1
# CaRvs167 = biological target: CaRvs167
# Outline: as §1
# CaRvs167-3 = biological target: CaRvs167-3
# Outline: as §1
# CaSho1 = biological target: CaSho1
# Outline: as §1
# CaSla1-D1-D2 = biological target: CaSla1-D1-D2
# Outline: as §1
# CaSla1-D3 = biological target: CaSla1-D3
# Outline: as §1
# ScAbp1 = biological target: ScAbp1
# Outline: as §1
# ScBbc1 = biological target: ScBbc1
# Outline: as §1
# ScBem1-D1 = biological target: ScBem1-D1
# Outline: as §1
# ScBzz1-D1 = biological target: ScBzz1-D1
# Outline: as §1
# ScBzz1-D2 = biological target: ScBzz1-D2
# Outline: as §1
# ScCyk3 = biological target: ScCyk3
# Outline: as §1
# ScFus1 = biological target: ScFus1
# Outline: as §1
# ScHof1 = biological target: ScHof1
# Outline: as §1
# ScHse1 = biological target: ScHse1
# Outline: as §1
# ScLsb1 = biological target: ScLsb1
# Outline: as §1
# ScLsb2 = biological target: ScLsb2
# Outline: as §1
# ScLsb3 = biological target: ScLsb3
# Outline: as §1
# ScLsb4 = biological target: ScLsb4
# Outline: as §1
# ScMyo3 = biological target: ScMyo3
# Outline: as §1
# ScMyo5 = biological target: ScMyo5
# Outline: as §1
# ScNbp2 = biological target: ScNbp2
# Outline: as §1
# ScPex13 = biological target: ScPex13
# Outline: as §1
# ScRvs167 = biological target: ScRvs167
# Outline: as §1
# ScSho1 = biological target: ScSho1
# Outline: as §1
# ScSla1-D1-D2 = biological target: ScSla1-D1-D2
# Outline: as §1
# ScSla1-D3 = biological target: ScSla1-D3
# Outline: as §1
# SpAbp1-D1 = biological target: SpAbp1-D1
# Outline: as §1
# SpBbc1 = biological target: SpBbc1
# Outline: as §1
# SpBzz1-D1 = biological target: SpBzz1-D1
# Outline: as §1
# SpBzz1-D2 = biological target: SpBzz1-D2
# Outline: as §1
# SpCyk3 = biological target: SpCyk3
# Outline: as §1
# SpHof1 = biological target: SpHof1
# Outline: as §1
# SpHof1-2 = biological target: SpHof1-2
# Outline: as §1
# SpHof1-3 = biological target: SpHof1-3
# Outline: as §1
# SpHse1 = biological target: SpHse1
# Outline: as §1
# SpLsb1 = biological target: SpLsb1
# Outline: as §1
# SpLsb4 = biological target: SpLsb4
# Outline: as §1
# SpMyo1 = biological target: SpMyo1
# Outline: as §1
# SpNbp2 = biological target: SpNbp2
# Outline: as §1
# SpPex13 = biological target: SpPex13
# Outline: as §1
# SpRvs167 = biological target: SpRvs167
# Outline: as §1
# SpSla1-D1-D2 = biological target: SpSla1-D1-D2
# Outline: as §1
# SpSla1-D3 = biological target: SpSla1-D3
# Outline: as §1
binder,measurement,setting,value
NVLRKILEIPLHSFS,SPOT peptide array binding signal intensity,AgAbp1,4
same,SPOT peptide array binding signal intensity,AgBbc1,≤ 0
same,SPOT peptide array binding signal intensity,AgBem1-D1,≤ 0
same,SPOT peptide array binding signal intensity,AgBzz1-D1,5.5
same,SPOT peptide array binding signal intensity,AgBzz1-D2,24.5
same,SPOT peptide array binding signal intensity,AgCyk3,≤ 0
same,SPOT peptide array binding signal intensity,AgFus1,29.5
same,SPOT peptide array binding signal intensity,AgHof1,≤ 0
same,SPOT peptide array binding signal intensity,AgHse1,2570
same,SPOT peptide array binding signal intensity,AgLsb1,2
same,SPOT peptide array binding signal intensity,AgLsb4,16
same,SPOT peptide array binding signal intensity,AgMyo5,≤ 0
same,SPOT peptide array binding signal intensity,AgNbp2,≤ 0
same,SPOT peptide array binding signal intensity,AgRvs167,1
same,SPOT peptide array binding signal intensity,AgSho1,≤ 0
same,SPOT peptide array binding signal intensity,AgSla1-D1-D2,≤ 0
same,SPOT peptide array binding signal intensity,AgSla1-D3,2
same,SPOT peptide array binding signal intensity,CaAbp1-D1,≤ 0
same,SPOT peptide array binding signal intensity,CaAbp1-D2,≤ 0
same,SPOT peptide array binding signal intensity,CaBbc1,≤ 0
same,SPOT peptide array binding signal intensity,CaBem1-D1,≤ 0
same,SPOT peptide array binding signal intensity,CaBzz1-D1,≤ 0
same,SPOT peptide array binding signal intensity,CaBzz1-D2,≤ 0
same,SPOT peptide array binding signal intensity,CaCyk3,≤ 0
same,SPOT peptide array binding signal intensity,CaFus1,1150
same,SPOT peptide array binding signal intensity,CaHof1,≤ 0
same,SPOT peptide array binding signal intensity,CaHse1,7
same,SPOT peptide array binding signal intensity,CaLsb1,6
same,SPOT peptide array binding signal intensity,CaLsb4,≤ 0
same,SPOT peptide array binding signal intensity,CaMyo5,≤ 0
same,SPOT peptide array binding signal intensity,CaNbp2,94.5
same,SPOT peptide array binding signal intensity,CaRvs167,≤ 0
same,SPOT peptide array binding signal intensity,CaRvs167-3,7.25
same,SPOT peptide array binding signal intensity,CaSho1,75
same,SPOT peptide array binding signal intensity,CaSla1-D1-D2,≤ 0
same,SPOT peptide array binding signal intensity,CaSla1-D3,≤ 0
same,SPOT peptide array binding signal intensity,ScAbp1,2
same,SPOT peptide array binding signal intensity,ScBbc1,≤ 0
same,SPOT peptide array binding signal intensity,ScBem1-D1,≤ 0
same,SPOT peptide array binding signal intensity,ScBzz1-D1,12
same,SPOT peptide array binding signal intensity,ScBzz1-D2,26
same,SPOT peptide array binding signal intensity,ScCyk3,31
same,SPOT peptide array binding signal intensity,ScFus1,123
same,SPOT peptide array binding signal intensity,ScHof1,≤ 0
same,SPOT peptide array binding signal intensity,ScHse1,1780
same,SPOT peptide array binding signal intensity,ScLsb1,59.8
same,SPOT peptide array binding signal intensity,ScLsb2,≤ 0
same,SPOT peptide array binding signal intensity,ScLsb3,≤ 0
same,SPOT peptide array binding signal intensity,ScLsb4,≤ 0
same,SPOT peptide array binding signal intensity,ScMyo3,0.75
same,SPOT peptide array binding signal intensity,ScMyo5,≤ 0
same,SPOT peptide array binding signal intensity,ScNbp2,9.5
same,SPOT peptide array binding signal intensity,ScPex13,≤ 0
same,SPOT peptide array binding signal intensity,ScRvs167,0.833
same,SPOT peptide array binding signal intensity,ScSho1,120
same,SPOT peptide array binding signal intensity,ScSla1-D1-D2,≤ 0
same,SPOT peptide array binding signal intensity,ScSla1-D3,≤ 0
same,SPOT peptide array binding signal intensity,SpAbp1-D1,≤ 0
same,SPOT peptide array binding signal intensity,SpBbc1,38
same,SPOT peptide array binding signal intensity,SpBzz1-D1,≤ 0
LTRRFPFLFPFDTRM,SPOT peptide array binding signal intensity,AgAbp1,4
same,SPOT peptide array binding signal intensity,AgBbc1,≤ 0
same,SPOT peptide array binding signal intensity,AgBem1-D1,47
same,SPOT peptide array binding signal intensity,AgBzz1-D1,13
same,SPOT peptide array binding signal intensity,AgBzz1-D2,27
same,SPOT peptide array binding signal intensity,AgCyk3,1
same,SPOT peptide array binding signal intensity,AgFus1,198
same,SPOT peptide array binding signal intensity,AgHof1,43.5
same,SPOT peptide array binding signal intensity,AgHse1,1430
same,SPOT peptide array binding signal intensity,AgLsb1,1.75
same,SPOT peptide array binding signal intensity,AgLsb4,18
same,SPOT peptide array binding signal intensity,AgMyo5,1.5
same,SPOT peptide array binding signal intensity,AgNbp2,36
same,SPOT peptide array binding signal intensity,AgRvs167,3.33
same,SPOT peptide array binding signal intensity,AgSho1,21
same,SPOT peptide array binding signal intensity,AgSla1-D1-D2,25.5
same,SPOT peptide array binding signal intensity,AgSla1-D3,4
same,SPOT peptide array binding signal intensity,CaAbp1-D1,573
same,SPOT peptide array binding signal intensity,CaAbp1-D2,155
same,SPOT peptide array binding signal intensity,CaBbc1,3.25
same,SPOT peptide array binding signal intensity,CaBem1-D1,7
same,SPOT peptide array binding signal intensity,CaBzz1-D1,40
same,SPOT peptide array binding signal intensity,CaBzz1-D2,12.5
same,SPOT peptide array binding signal intensity,CaCyk3,8
same,SPOT peptide array binding signal intensity,CaFus1,1040
same,SPOT peptide array binding signal intensity,CaHof1,0.5
same,SPOT peptide array binding signal intensity,CaHse1,83.5
same,SPOT peptide array binding signal intensity,CaLsb1,≤ 0
same,SPOT peptide array binding signal intensity,CaLsb4,9.5
same,SPOT peptide array binding signal intensity,CaMyo5,13.8
same,SPOT peptide array binding signal intensity,CaNbp2,249
same,SPOT peptide array binding signal intensity,CaRvs167,10.2
same,SPOT peptide array binding signal intensity,CaRvs167-3,43.2
same,SPOT peptide array binding signal intensity,CaSho1,892
same,SPOT peptide array binding signal intensity,CaSla1-D1-D2,30.5
same,SPOT peptide array binding signal intensity,CaSla1-D3,20
same,SPOT peptide array binding signal intensity,ScAbp1,39
same,SPOT peptide array binding signal intensity,ScBbc1,0.5
same,SPOT peptide array binding signal intensity,ScBem1-D1,14
same,SPOT peptide array binding signal intensity,ScBzz1-D1,10
same,SPOT peptide array binding signal intensity,ScBzz1-D2,10
same,SPOT peptide array binding signal intensity,ScCyk3,374
same,SPOT peptide array binding signal intensity,ScFus1,289
same,SPOT peptide array binding signal intensity,ScHof1,0.5
same,SPOT peptide array binding signal intensity,ScHse1,1600
same,SPOT peptide array binding signal intensity,ScLsb1,≤ 0
same,SPOT peptide array binding signal intensity,ScLsb2,≤ 0
same,SPOT peptide array binding signal intensity,ScLsb3,27.5
same,SPOT peptide array binding signal intensity,ScLsb4,≤ 0
same,SPOT peptide array binding signal intensity,ScMyo3,2.5
same,SPOT peptide array binding signal intensity,ScMyo5,1.5
same,SPOT peptide array binding signal intensity,ScNbp2,128
same,SPOT peptide array binding signal intensity,ScPex13,≤ 0
same,SPOT peptide array binding signal intensity,ScRvs167,14.3
same,SPOT peptide array binding signal intensity,ScSho1,335
same,SPOT peptide array binding signal intensity,ScSla1-D1-D2,7
same,SPOT peptide array binding signal intensity,ScSla1-D3,7.5
same,SPOT peptide array binding signal intensity,SpAbp1-D1,195
same,SPOT peptide array binding signal intensity,SpBbc1,≤ 0
same,SPOT peptide array binding signal intensity,SpBzz1-D1,53.5
same,SPOT peptide array binding signal intensity,SpBzz1-D2,≤ 0
same,SPOT peptide array binding signal intensity,SpCyk3,11.5
same,SPOT peptide array binding signal intensity,SpHof1,72.5
same,SPOT peptide array binding signal intensity,SpHof1-2,11.5
same,SPOT peptide array binding signal intensity,SpHof1-3,1320
same,SPOT peptide array binding signal intensity,SpHse1,1740
same,SPOT peptide array binding signal intensity,SpLsb1,≤ 0
same,SPOT peptide array binding signal intensity,SpLsb4,≤ 0
same,SPOT peptide array binding signal intensity,SpMyo1,7
same,SPOT peptide array binding signal intensity,SpNbp2,69
same,SPOT peptide array binding signal intensity,SpPex13,14
same,SPOT peptide array binding signal intensity,SpRvs167,2.17
same,SPOT peptide array binding signal intensity,SpSla1-D1-D2,2.5
same,SPOT peptide array binding signal intensity,SpSla1-D3,5
